Experimental data published in PubChem BioAssay (EPA / NIEHS).
Several values for one entry are separate records, joined by “and”; a condition that tells them apart may be missing. Equal entries are not always repeated. Records with an inconclusive call do not appear. Activity calls are given as the source filed them. Rule for the calls: active = hit-call score of the fitted dose curve at least 0.9, where 1 is the maximum; inconclusive = response in the unintended direction; inactive = score below 0.9.

Experiments:
[1] = TOX21_p53_BLA_p2_viability: Viability Assessment in the Tox21 HCT-116 p53 Agonism Beta-lactamase Assay, Phase 2 (AID 2283591);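 note: compound exposure lasted 16 h at 37 °C; actives lower the ATP signal meaning cytotoxicity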
Method in brief: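 HCT116 p53-bla cells, 4000/well, dosed after 5 h plating (217-fold dilution of DMSO stocks) and incubated 16 h at 37C. Viability taken as cellular ATP by CellTiter-Glo luminescence after 30 min RT; signal loss marks cytotoxicity.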

[2] = target: Cellular tumor antigen p53 (Homo sapiens) (UniProt P04637); assay: TOX21_p53_BLA_p2_ratio: Tox21 HCT-116 p53 Agonism Beta-lactamase Assay, Ratio, Phase 2 (AID 2283592)
Method in brief: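 Ratio endpoint: beta-lactamase cleavage of CCF4-AM, blue (460 nm) over green (530 nm). HCT116 reporter line; 16 h treatment, 37C; substrate 2 h RT.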

[3] = TOX21_p53_BLA_p3_viability: Viability Assessment in the Tox21 HCT-116 p53 Agonism Beta-lactamase Assay, Phase 3 (AID 2283593);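 note: cells exposed to compound for 16 h before reading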
Method in brief: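 HCT116 cells, 4000/well, dosed 5 h after plating by pin transfer (217-fold dilution from DMSO stock) and incubated 16 h at 37C, 5% CO2. Viability read as ATP luminescence with CellTiter-Glo after 30 min at room temperature.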

[4] = target: Cellular tumor antigen p53 (Homo sapiens) (UniProt P04637); assay: TOX21_p53_BLA_p3_ratio: Tox21 HCT-116 p53 Agonism Beta-lactamase Assay, Ratio, Phase 3 (AID 2283596)
Method in brief: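 Cells were seeded at 4000/well, rested 5 h at 37C, then dosed with DMSO compound solutions (217-fold dilution) for 16 h. CCF4-AM substrate was loaded for 2 h at room temperature, and the 460/530 nm emission ratio was fitted for gain of signal versus DMSO.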

[5] = TOX21_p53_BLA_p4_viability: Viability Assessment in the Tox21 HCT-116 p53 Agonism Beta-lactamase Assay, Phase 4 (AID 2283597);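 note: hits lower the luminescence signal meaning cytotoxicity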
Method in brief: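 Cytotoxicity was inferred from loss of CellTiter-Glo luminescence. HCT116 cells had been dosed with compounds after 5 h plating, incubated 16 h at 37C and 5% CO2, and exposed to the CCF4-AM substrate for 2 h.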

[6] = target: Cellular tumor antigen p53 (Homo sapiens) (UniProt P04637); assay: TOX21_p53_BLA_p5_ratio: Tox21 HCT-116 p53 Agonism Beta-lactamase Assay, Ratio, Phase 5 (AID 2283599)
Method in brief: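 HCT-116 p53-bla cells (4000/well) plated 5 h, dosed with compound (217-fold DMSO dilution) for 16 h at 37 C; CCF4-AM substrate 2 h at room temperature. Activity is the 460/530 nm emission ratio (405 nm excitation), fitted in gain-of-signal direction versus DMSO.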

[7] = TOX21_p53_BLA_p5_viability: Viability Assessment in the Tox21 HCT-116 p53 Agonism Beta-lactamase Assay, Phase 5 (AID 2283600)
Method in brief: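 Luciferase-coupled ATP quantitation of cells treated for 16 h (37C, 5% CO2) with test chemicals delivered in DMSO via a 217-fold dilution; 4000 cells/well; reagent incubated 30 min at room temperature before luminescence reading.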

[8] = target: Cellular tumor antigen p53 (Homo sapiens) (UniProt P04637); assay: TOX21_p53_BLA_p4_ratio: Tox21 HCT-116 p53 Agonism Beta-lactamase Assay, Ratio, Phase 4 (AID 2283601)
Method in brief: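 HCT-116 p53 beta-lactamase reporter cells (4000/well) preincubated 5 h, then compound (217-fold dilution of DMSO stock) for 16 h at 37C. CCF4-AM substrate added 2 h at room temperature; 460/530 nm emission ratio fitted upward versus DMSO.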

THRB (gene 7068) [9] = target: THRB (gene 7068) (UniProt P10828); assay: TOX21_TRB_BLA_Antagonist_Followup_ratio: Tox21 Thyroid Hormone Receptor beta Antagonism Beta-lactamase (BLA) Follow-Up Assay, Ratio (AID 2283958)
Method in brief: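 Cells were plated and allowed to attach for 5 h, then dosed with compounds in DMSO at 11 concentrations for 18 h at 37C. Beta-lactamase reporter activity was measured via CCF4-AM FRET as the 460:530 nm ratio.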

[10] = TOX21_TRB_BLA_Antagonist_Followup_viability: Viability Assessment in the Tox21 Thyroid Hormone Receptor beta Antagonism Beta-lactamase (BLA) Follow-Up Assay (AID 2283961)
Method in brief: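 HEK293T cells stably expressing GAL4-DBD/human TRβ-LBD with UAS-bla reporter, 3,000 cells/well in phenol red-free DMEM, 2% charcoal-stripped FBS. Compounds at 11 concentrations in triplicate, 18 h at 37C/5% CO2; viability by CellTiter-Glo luminescence after 30 min at room temperature.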

THRB (gene 7068) [11] = target: THRB (gene 7068) (UniProt P10828); assay: TOX21_TRB_COA_Antagonist_Followup_ratio: Tox21 Thyroid Hormone Receptor beta Antagonism through Coactivator Recruitment Follow-Up Assay, Ratio (AID 2283967)
Method in brief: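 GST-TRb LBD 5.0 nM + 0.10% BSA, compound added; fluorescein-SRC-2 peptide 200 nM, Tb-anti-GST Ab 2 nM. TR-FRET, ex 340 / em 520:495 ratio. Norm: DMSO 0%, T3 100%.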

[12] = target: Retinoic acid receptor RXR-alpha (Homo sapiens) (UniProt P19793); assay: TOX21_TR_RXR_BLA_Antagonist_Followup_ratio: Tox21 Thyroid Hormone Receptor beta Retinoid X Receptor alpha (RXRa) Antagonism Beta-lactamase (BLA) Follow-Up Assay, Ratio (AID 2283972)
Method in brief: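 RXRa-UAS-bla HEK293T cells in phenol red-free DMEM with 2% charcoal-stripped FBS; compounds at 11 concentrations in triplicate, 16 h at 37C. LiveBLAzer FRET-B/CCF4-AM substrate 2 h at room temperature; read as 460:530 nm ratio versus DMSO.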

[13] = TOX21_TR_RXR_BLA_Antagonist_Followup_viability: Viability Assessment in the Tox21 Thyroid Hormone Receptor beta Retinoid X Receptor alpha (RXRa) Antagonism Beta-lactamase (BLA) Follow-Up Assay (AID 2283979)
Method in brief: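 RXRa-bla HEK293T cells (2,500/well, phenol red-free DMEM, 2% charcoal-stripped FBS) were attached 5 h, then exposed to compounds at 11 concentrations in triplicate for 16 h at 37C. Viability measured by CellTiter-Glo ATP luminescence, bidirectional fitting versus DMSO.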

[14] = target: Thyroid hormone receptor alpha (Rattus norvegicus) + Thyroid hormone receptor beta (Rattus norvegicus) (UniProt P18113+P63059); assay: TOX21_TR_LUC_GH3_Antagonist_Followup: Tox21 GH3 Thyroid Hormone Receptor Antagonism Luciferase Follow-Up Assay (AID 2283942)
Method in brief: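 Luminescence read-out (ONE-Glo, 30 min at room temperature) in GH3 reporter cells challenged with 1.0 nM T3 final. Compounds ran at 92 uM to 5nM over 15 concentrations for 24 h; DMSO served as negative control and baseline.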

THRA (gene 7067) = THRA (gene 7067) (UniProt P10827); assay: TOX21_TRA_COA_Antagonist_Followup_ratio: Tox21 Thyroid Hormone Receptor alpha Antagonism through Coactivator Recruitment Follow-Up Assay, Ratio (AID 2283953)
Method in brief: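 GST-TRα LBD 2.5 nM, BSA 0.10%, + cpd; then FITC-SRC-2 peptide 200 nM + Tb-anti-GST Ab 2 nM. TR-FRET ratio 520/495 nm. Norm: DMSO = 0%, T3 = 100%.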

Measured: AC50

Sequence of THRA (gene 7067) (P10827 whole entry, looked up, the tested form may be a part): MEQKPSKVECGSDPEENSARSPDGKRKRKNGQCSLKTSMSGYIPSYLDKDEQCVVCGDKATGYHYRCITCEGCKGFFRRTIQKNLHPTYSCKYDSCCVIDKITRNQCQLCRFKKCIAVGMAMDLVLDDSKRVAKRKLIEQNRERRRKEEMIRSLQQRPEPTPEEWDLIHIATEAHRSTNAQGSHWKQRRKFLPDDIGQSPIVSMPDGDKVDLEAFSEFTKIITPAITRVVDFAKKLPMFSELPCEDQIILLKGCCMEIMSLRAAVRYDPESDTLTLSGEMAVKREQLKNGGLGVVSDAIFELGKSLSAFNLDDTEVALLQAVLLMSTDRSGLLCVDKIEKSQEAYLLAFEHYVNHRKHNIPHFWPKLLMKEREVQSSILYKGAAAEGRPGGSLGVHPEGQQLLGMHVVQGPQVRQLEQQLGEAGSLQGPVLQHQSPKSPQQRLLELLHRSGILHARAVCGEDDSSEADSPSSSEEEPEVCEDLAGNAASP
Sequence of Retinoic acid receptor RXR-alpha (Homo sapiens) (P19793 whole entry, looked up): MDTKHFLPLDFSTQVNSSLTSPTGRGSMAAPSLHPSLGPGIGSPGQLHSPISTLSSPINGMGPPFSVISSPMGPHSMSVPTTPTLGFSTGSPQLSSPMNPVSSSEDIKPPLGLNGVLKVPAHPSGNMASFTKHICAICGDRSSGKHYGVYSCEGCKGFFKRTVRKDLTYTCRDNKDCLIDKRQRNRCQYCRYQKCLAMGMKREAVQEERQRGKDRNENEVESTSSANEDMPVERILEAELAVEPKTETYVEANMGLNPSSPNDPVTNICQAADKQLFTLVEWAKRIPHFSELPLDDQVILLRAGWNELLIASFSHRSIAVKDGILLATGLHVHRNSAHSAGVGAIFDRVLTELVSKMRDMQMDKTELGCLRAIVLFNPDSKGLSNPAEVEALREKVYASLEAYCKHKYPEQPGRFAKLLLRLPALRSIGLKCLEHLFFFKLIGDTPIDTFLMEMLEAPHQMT
Sequence of THRB (gene 7068) (P10828 whole entry, looked up, the tested form may be a part): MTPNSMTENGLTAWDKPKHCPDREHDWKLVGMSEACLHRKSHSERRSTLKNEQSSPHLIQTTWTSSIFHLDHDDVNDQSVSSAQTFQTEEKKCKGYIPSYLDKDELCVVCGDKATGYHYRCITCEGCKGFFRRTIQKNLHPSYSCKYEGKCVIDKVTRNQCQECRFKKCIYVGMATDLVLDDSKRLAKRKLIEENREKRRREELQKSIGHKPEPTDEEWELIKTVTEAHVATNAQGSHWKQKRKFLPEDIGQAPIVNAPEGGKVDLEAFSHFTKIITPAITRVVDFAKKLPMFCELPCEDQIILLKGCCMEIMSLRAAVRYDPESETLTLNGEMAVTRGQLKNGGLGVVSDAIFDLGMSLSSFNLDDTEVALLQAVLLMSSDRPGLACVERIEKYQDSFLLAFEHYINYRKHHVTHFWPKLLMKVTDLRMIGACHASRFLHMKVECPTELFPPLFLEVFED
Sequence of Cellular tumor antigen p53 (Homo sapiens) (P04637 whole entry, looked up): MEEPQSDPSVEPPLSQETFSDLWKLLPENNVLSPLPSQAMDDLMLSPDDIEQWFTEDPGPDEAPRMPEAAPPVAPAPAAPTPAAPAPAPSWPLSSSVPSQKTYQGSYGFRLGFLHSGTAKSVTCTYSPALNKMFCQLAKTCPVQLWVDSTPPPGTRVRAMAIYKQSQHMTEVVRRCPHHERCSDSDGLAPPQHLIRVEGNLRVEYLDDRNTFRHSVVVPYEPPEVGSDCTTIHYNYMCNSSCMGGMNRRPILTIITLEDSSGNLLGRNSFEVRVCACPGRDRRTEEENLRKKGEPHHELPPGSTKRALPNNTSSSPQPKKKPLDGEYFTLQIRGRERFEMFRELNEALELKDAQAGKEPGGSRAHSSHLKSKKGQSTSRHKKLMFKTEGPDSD

CN(C)C(=O)C(CCN1CCC(O)(c2ccc(Cl)cc2)CC1)(c1ccccc1)c1ccccc1
inactive: [1] | [2] | [3] | [4] | [6] | [7] | [8]
active: [5] 26.6 µM

O=C(O)c1cccc(-c2noc(-c3ccccc3F)n2)c1
inactive: [1] | [2] | [3] | [4] | [6] | [7] | THRB (gene 7068) [9] | [10] | THRB (gene 7068) [11] | [12] | [13]
active: [5] 23 µM

O=C1Cc2cc(CCN3CCN(c4nsc5ccccc45)CC3)c(Cl)cc2N1
inactive: [1] | [2] | [3] | [4] | [5] | [6] | [7] | [8]

O=P(O)(O)C(O)(Cc1cccnc1)P(=O)(O)O
inactive: [1] | [2] | [3] | [4] | [5] | [6] | [8]

CC1(C)N=C(N)N=C(N)N1c1ccc(Cl)cc1
inactive: [4] | [6] | [8] | [14] | THRA (gene 7067) | THRB (gene 7068) [9] | THRB (gene 7068) [11] | [12] | [13]
active: [1] 6.72 µM | [2] 28.2 µM | [3] 13.9 µM | [5] 6.46 µM | [7] 7.84 µM | [10] 32.1 µM

Brc1cc(Oc2cc(Br)c(Br)c(Br)c2Br)c(Br)c(Br)c1Br
inactive: [1] | [2] | [3] | [4] | [5] | [6] | [7] | [8] | [14] | THRA (gene 7067) | [10] | THRB (gene 7068) [11] | [12] | [13]

CNC(=O)c1cc(Oc2ccc(NC(=O)Nc3ccc(Cl)c(C(F)(F)F)c3)cc2)ccn1
active: [2] 7.13 µM | [4] 5.52 µM | [6] 6.76 µM
inactive: [1] | [3] | [5] | [7] | [8]

C[n+]1c2cc(N)ccc2cc2ccc(N)cc21 (tested in a mixture with another compound)
inactive: [1] | [3] | [5] | [7] | [10]
active: [2] 11.6 µM | [4] 9.45 µM | [6] 9.47 µM | [8] 6.18 µM | [14] 18.2 µM | THRB (gene 7068) [9] 36 µM | [12] 19.2 µM | [13] 16.5 µM

CCC[C@@]1(CCc2ccccc2)CC(O)=C([C@H](CC)c2cccc(NS(=O)(=O)c3ccc(C(F)(F)F)cn3)c2)C(=O)O1
inactive: [1] | [2] | [3] | [4] | [5] | [6] | [7] | [8] | THRB (gene 7068) [9] | [10] | [12] | [13]

NC(N)=NCc1cccc(I)c1
inactive: [1] | [2] | [3] | [4] | [5] | [6] | [7] | [8] | [14] | THRA (gene 7067) | THRB (gene 7068) [9] | [10] | THRB (gene 7068) [11] | [12] | [13]

Cc1nc(Nc2ncc(C(=O)Nc3c(C)cccc3Cl)s2)cc(N2CCN(CCO)CC2)n1
inactive: [1] | [7]
active: [2] 26.8 µM | [3] 33.4 µM | [4] 36.5 µM | [5] 35.5 µM | [6] 32.7 µM | [8] 22.8 µM

Cc1nc2ccccc2n1Cc1ccc(Cl)cc1
inactive: [1] | [2] | [3] | [4] | [5] | [6] | [7] | [8] | THRA (gene 7067) | THRB (gene 7068) [9] | [10] | THRB (gene 7068) [11] | [12] | [13]

CCCC(=O)O[C@]1(C(=O)CCl)[C@@H](C)C[C@H]2[C@@H]3CCC4=CC(=O)C=C[C@]4(C)[C@@]3(F)C(=O)C[C@@]21C
inactive: [1] | [2] | [3] | [4] | [5] | [6] | [7] | [8] | THRA (gene 7067) | THRB (gene 7068) [9] | [10] | THRB (gene 7068) [11] | [13]

O=[N+]([O-])c1ccc(NCCO)c(OCCO)c1
inactive: [1] | [2] | [3] | [4] | [5] | [6] | [8]

C1CC(COCC2CO2)CCC1COCC1CO1 (centres undefined)
inactive: [1] | [2] | [3] | [4] | [5] | [6] | [8]

Nc1c2ccccc2nc2ccccc12
active: [2] 2.18 µM and 2.99 µM | [4] 5.09 µM and 6.02 µM | [6] 3.58 µM and 3.94 µM | [8] 2.28 µM and 5.34 µM | [14] 6.25 µM | [13] 10.6 µM
inactive: [1] | [3] | [5] | [7] | THRA (gene 7067) | [10] | THRB (gene 7068) [11] | [12]

C#CCC(Cc1cnc2nc(N)nc(N)c2n1)c1ccc(C(=O)N[C@@H](CCC(=O)O)C(=O)O)cc1 (some centres undefined)
active: [1] 0.245 µM | [2] 0.43 µM | [3] 0.301 µM | [4] 0.661 µM | [5] 0.385 µM | [6] 1.13 µM | [7] 0.538 µM | [8] 0.575 µM | [10] 0.44 µM | [12] 0.448 µM | [13] 0.542 µM
inactive: [14] | THRB (gene 7068) [9] | THRB (gene 7068) [11]
